Source: PubChem
RE007 growth inh – qHTS Assay for Inhibitors of the HIV-1 protein Vpr | 360,000 compounds, 0.21% hits | S. pombe RE007 Vpr strain, BacTiter-Glo ATP luminescence, 24 h | Potency, µM (highest dose often 92.2 µM), usual class: inhibitors; active = well fitted falling curve with a large enough effect; inconclusive = small, poorly fitted or top-dose-only effect; inactive = no such curve, though single readings can be large or run the other way; note: nearly all actives have a fitted effect of over 50% in size
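Fission yeast RE007 carrying one integrated HIV-1 vpr copy, seeded at OD 0.01 in PMG+AL medium with 23 nL pinned compound. Grown 24 h at 30 degrees; viability read by BacTiter-Glo luminescence after 5 min.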
CHX counter – Cycloheximide Counterscreen for Small Molecule Inhibitors of Shiga Toxin; max response, %; cell reporter, cycloheximide protein synthesis inhibition counterscreen; AID 2314, 2010; 300,000 compounds, 12% hits; in the data active = max response mostly above about 13%, no sharp cut-off; inactive = mostly below about 14%; note: read at 38.3 µM for the half of the compounds with a filed dose
LmPK inh – qHTS Assay for Inhibitors of Leishmania Mexicana Pyruvate Kinase (LmPK). Q27686. purified LmPK, Kinase-Glo ATP luminescence, 1 h. Potency, µM (top dose mostly 57.5 µM), actives largely listed as inhibitors. 290,000 compounds, 0.37% hits
Target sequence (Q27686 whole entry, looked up): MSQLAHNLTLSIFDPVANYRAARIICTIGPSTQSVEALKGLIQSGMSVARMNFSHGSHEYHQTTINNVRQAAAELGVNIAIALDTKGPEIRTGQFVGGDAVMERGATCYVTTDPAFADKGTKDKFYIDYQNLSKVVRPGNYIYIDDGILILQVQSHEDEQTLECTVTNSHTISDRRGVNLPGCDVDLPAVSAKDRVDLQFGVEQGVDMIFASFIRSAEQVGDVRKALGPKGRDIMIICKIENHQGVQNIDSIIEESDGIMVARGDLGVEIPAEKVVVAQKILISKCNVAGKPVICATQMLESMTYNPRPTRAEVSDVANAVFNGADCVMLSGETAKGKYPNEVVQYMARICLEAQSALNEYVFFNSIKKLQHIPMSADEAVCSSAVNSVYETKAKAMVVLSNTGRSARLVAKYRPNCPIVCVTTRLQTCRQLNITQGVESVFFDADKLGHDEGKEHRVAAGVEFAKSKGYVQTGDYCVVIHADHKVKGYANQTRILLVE
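Purified LmPK (0.1 nM) converted ADP (0.1 mM) to ATP with PEP (0.5 mM) in imidazole buffer pH 7.2 with KCl and MgCl2, 1 h at room temperature. ATP was read by Kinase-Glo luminescence; data normalized to uninhibited and no-enzyme controls.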
Shiga toxin inh – A qHTS for Small Molecule Inhibitors of Shiga Toxin. Vero cells, Shiga toxin protein synthesis inhibition reporter. inhibition, % at 38.7 µM. 290,000 compounds, 9.2% hits; in the data active = inhibition mostly above about 28%, no sharp cut-off; inactive = mostly below about 43%
FBPA Giardia inh – qHTS Assay for Inhibitors of Fructose-1,6-bisphosphate Aldolase from Giardia Lamblia. A8B2U2. purified Giardia FBPA. Potency, µM (titrated, usually from 59.6 µM), most hits filed as inhibitors. 290,000 compounds, 0.71% hits. AID 2451, 2010; note: nearly all actives have a fitted effect of over 55% in size
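40 nM FBPA preincubated 10 min at RT with compound (up to 57.5 uM final), then substrate plus GAPDH/TPI/NAD/arsenate coupling and diaphorase/resazurin added. Fluorescence read after 20 min at RT, 525/598 nm.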
Tb PYK inh – qHTS of Trypanosoma Brucei Inhibitors | pyruvate kinase (Trypanosoma brucei), Q57TT1 | TbPYK enzyme, Kinase-Glo Plus ATP luminescence, 45 min | Potency, µM (doses to about 76.8 µM), usual class: inhibitors | 410,000 compounds, 0.12% hits; note: nearly all actives have a fitted effect of over 50% in size
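In this concentration-response screen, enzyme-free wells defined baseline while DMSO plates tracked drift. Each reaction combined TbPYK, substrate, compound and 130 uM ADP for 45 min at room temperature. Kinase-Glo Plus luminescence gave the signal.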
Large screens that a line does not name were inactive. Many of the other results were omitted from the sample, so hits are more common in it than they were. Unless noted, calls come from the whole dose curve; as a rule, active = well fitted curve in the direction sought with a large enough effect; inconclusive = small, poorly fitted or top-dose-only effect, or another doubt; inactive = no such curve, though single readings can be large; an effect the other way counts as inactive or inconclusive.

COc1ccc(OC)c(S(=O)(=O)Nc2cccc3c(O)cccc23)c1	none (no result: CHX counter, LmPK inh, Shiga toxin inh, FBPA Giardia inh)
COCC(=O)N1CCC2(CC1)CCN(c1ccncc1)CC2	none (no result: RE007 growth inh, CHX counter, LmPK inh, Shiga toxin inh)
CCC1CN(C(=O)N2CCC(C(=O)NCCc3cc(OC)ccc3OC)CC2)c2ccccc2O1 (centres undefined)	none (no result: RE007 growth inh, CHX counter, LmPK inh, Shiga toxin inh, FBPA Giardia inh)
CN(C)c1ccc(/C=C2\CCC/C(=C\c3ccccc3)C2=O)cc1	none
Cn1c(=O)c(-c2cc(F)cc(F)c2)nc2cnc(N3CCNCC3)nc21	none (no result: RE007 growth inh, CHX counter, LmPK inh, Shiga toxin inh, Tb PYK inh)
Cc1cccc2c1N(Cc1ccccc1OCCC(C)C)C(=O)C2=O	none (no result: RE007 growth inh, CHX counter, LmPK inh, Shiga toxin inh, FBPA Giardia inh)
O=C1COc2ccc(C(=O)COC(=O)Cc3ccsc3)cc2N1	CHX counter 11
Cc1cccc(CN2CCc3c(OCC(=O)NCc4ccco4)cccc3C2=O)c1	CHX counter 13
CC(C)c1ccc(NC(=O)C(c2ccccc2)N2CC(=O)Nc3ccccc32)cc1 (centres undefined)	CHX counter 33, Shiga toxin inh active
C(=C\c1ccco1)/C1=NN(c2ccccc2)C(c2ccco2)C1 (centres undefined)	CHX counter 40, Shiga toxin inh 80
O=C(Nc1cccc2ccccc12)N1CCN(c2ncccn2)CC1	FBPA Giardia inh inconclusive
O=C(CN1CCCc2ccccc21)NCc1ccccc1Cl	none
O[C@@H]1COC2[C@@H](O)CO[C@@H]21 (some centres undefined)	none (no result: RE007 growth inh, LmPK inh, Tb PYK inh)
CCC1=NN(C(=O)c2ccc(Cl)cc2)C(O)(c2ccc(C)cc2)C1 (centres undefined)	CHX counter 18.3, Shiga toxin inh 45.1
Cc1cc(C)n2nc(SCC(=O)c3ccccc3)nc2n1	CHX counter 14
O=C(COC(=O)c1cccnc1Cl)c1ccc(Cl)cc1Cl	none
COc1cc(CCC(=O)NCc2ccc3c(c2)CCN3C(=O)c2ccc(F)cc2)cc(OC)c1OC	none (no result: RE007 growth inh, CHX counter, LmPK inh, Shiga toxin inh, FBPA Giardia inh)
COC(=O)N/N=C(\C)c1cccs1	CHX counter 11
CCOCc1cc(CN2CCN(c3cccc(Cl)c3)CC2)c(O)c2ncccc12	none (no result: RE007 growth inh, CHX counter, LmPK inh, Shiga toxin inh, FBPA Giardia inh)
CC(C)CCNC(=O)C1(O)c2ccccc2NC(=O)N1c1ccc(Cl)cc1 (centres undefined)	CHX counter 10.2
O=C(CN1CCCC1)Nc1ccc(NC(=O)Nc2ccccc2Cl)cc1	CHX counter 25
O=C1/C(=C/N(C(=O)c2ccco2)c2ccc(Cl)cc2)Sc2ccccc21	RE007 growth inh inconclusive, CHX counter 39, LmPK inh inconclusive, Shiga toxin inh 91
CCSc1nnc(N2C(=O)C(O)=C(C(=O)c3ccco3)C2c2cccc(OC)c2)s1 (centres undefined)	CHX counter 38.6, Shiga toxin inh 90.0 (no result: FBPA Giardia inh)
Cc1cc2c(cc1NS(=O)(=O)c1ccc(NC(=O)CC(C)C)cc1)n(C)c(=O)c(=O)n2C	none (no result: RE007 growth inh, CHX counter, LmPK inh, Shiga toxin inh, FBPA Giardia inh)
O=C(c1cc2cc(Br)ccc2[nH]1)N1CCC2(CC1)OCCO2	CHX counter 28.0 (no result: FBPA Giardia inh)
COCCCNc1oc(-c2ccccc2Cl)nc1C#N	CHX counter 15
CCCCCn1c(=O)[nH]c2cc(C(=O)Nc3ccc(F)c(F)c3)ccc2c1=O	none (no result: RE007 growth inh, CHX counter, LmPK inh, Shiga toxin inh, FBPA Giardia inh)
O=C(NCC1CCCO1)c1ccc(/C=N/O)nc1 (centres undefined)	Tb PYK inh inconclusive
COC(=O)c1ccc(N2CCOCC2)c(F)c1	none
COc1ccc(CCn2c(S)nc3ccccc3c2=O)cc1	CHX counter 29.8, Shiga toxin inh 41.5
O=C(N/N=C/c1c[nH]c2ccccc12)c1cccc([N+](=O)[O-])c1	CHX counter 26
CCOc1cc(C2C3=C(CCCC3=O)Nc3ccc4ncccc4c32)ccc1O (centres undefined)	none
Cc1cc(C(=O)N/N=C/c2cccs2)n[nH]1	CHX counter 29, Shiga toxin inh 54
COc1ccc(C(=O)/C=C/c2ccc(OC)cc2OC)c(O)c1	CHX counter 43, Shiga toxin inh 72
c1ccc(CSc2nnc3ccc(-c4cccs4)nn23)nc1	Shiga toxin inh 61
